Test systems include T-47D breast; BT-549 breast; MDA-MB-435 melanoma; SW-620 colon; MCF7 breast; HCT-116 colon; HCC-2998 colon; KM12 colon.
Common to all, as to assay: NCI-60 one-dose screen, 48 h (100 = growth as untreated, 0 = no growth, -100 = all killed)
Settings in all cases: 10 µM unless noted

The panel holds about 83,000 compounds, 20% with a hit somewhere; the sample as a whole holds those more often.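 Plates (96-well) were seeded with cells, treated with compound at one concentration, and incubated for 48 hours before percent growth was determined.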 A number with no mark means an inactive call. Activity calls are given as the source filed them. Rule for the calls: active = growth percent below 10; inactive = the rest.

Turning to `O=C1/C(=C/c2ccccc2)CN(C(=O)C(Cl)Cl)C/C1=C\c1ccccc1`, the growth in the assay with T-47D breast is 17.2%; in the assay on BT-549 breast, -5.59% (active); in the assay on MDA-MB-435 melanoma, -50.2% (active); in the assay with SW-620 colon, -49% (active); in the assay with MCF7 breast, -39% (active); in the assay on HCT-116 colon it was -70.7% (active). For the same molecule, the growth is -59.6% (active) with HCC-2998 colon and -61.8% (active) with KM12 colon.
For the molecule `Cc1ccc2c(c1)C(C)Cc1c(ncnc1-n1cnc3cc(C)ccc31)N2C` (configuration not stated), the growth in the assay with T-47D breast is 55.9%; in the assay on BT-549 breast it was -0.751% (active); in the assay with MDA-MB-435 melanoma, 4.21% (active); with SW-620 colon, 22.7%; in the assay on MCF7 breast, 12.6%; in the assay with HCT-116 colon it was 11.2%. Further, the growth in the assay on HCC-2998 colon was 21.7%; with KM12 colon, 16.5%.
In the case of `O=C(Cn1cc(CN2CCN(c3ccnc4cc(Cl)ccc34)CC2)nn1)Nc1cccc([N+](=O)[O-])c1`, the growth in the assay with T-47D breast is 75%; in the assay with BT-549 breast it was 85.6%; in the assay on MDA-MB-435 melanoma it was 98.7%; in the assay on SW-620 colon it was 95%; with MCF7 breast it was 89.1%; in the assay with HCT-116 colon it was 101%. Also, the growth is 106% in the assay on HCC-2998 colon and 85.4% with KM12 colon.
As to `N#C/C(=N\Nc1ccc(Cl)cc1)C(=O)Nc1cc(-c2ccccc2)nn1-c1ccccc1`, the growth in the assay with T-47D breast was 14.7%; with BT-549 breast, 11.4%; in the assay on MDA-MB-435 melanoma, 28.6%; with SW-620 colon, 21.4%; in the assay on MCF7 breast it was 16.9%; with HCT-116 colon, 8.26% (active). For the same molecule, the growth was 39.4% with HCC-2998 colon and 32.4% in the assay with KM12 colon.
As to `COc1cc(F)c(/C=C/c2cc(/C=C/c3cc(OC)c(OC)cc3F)n(-c3cc(F)cc(F)c3)n2)cc1OC`, the growth with T-47D breast was 64%; with BT-549 breast, 75.5%; in the assay with MDA-MB-435 melanoma it was -4.07% (active); in the assay with SW-620 colon, 0.82% (active); with MCF7 breast, 8.88% (active); in the assay with HCT-116 colon it was 100%. Moreover, the growth with HCC-2998 colon was 85.5%; in the assay with KM12 colon, 27.9%.
On to `C=CCN1C=CC(=O)[C@H](O[Si](C)(C)C(C)(C)C)[C@@H]1/C=C/c1ccccc1`, for which the growth in the assay with T-47D breast was -80.7% [100 µM] (active); in the assay on BT-549 breast, -62.4% [100 µM] (active); in the assay with MDA-MB-435 melanoma, -48.2% [100 µM] (active); in the assay on SW-620 colon, -58.9% [100 µM] (active); in the assay on MCF7 breast, -75.1% [100 µM] (active); in the assay on HCT-116 colon it was -77.5% [100 µM] (active). The values for the growth in the assay on HCC-2998 colon and with KM12 colon were -87.3% [100 µM] (active) and -71.8% [100 µM] (active), respectively.
Turning to `COc1ccc(Nc2ncnc3ccc(-c4cncc(NS(C)(=O)=O)c4)cc23)cc1Cl`, the growth is -13.6% (active) in the assay on T-47D breast; 24.5% with BT-549 breast; 49.1% in the assay on MDA-MB-435 melanoma; 37.7% with SW-620 colon; 15% in the assay with MCF7 breast; 19.1% with HCT-116 colon. Moreover, the growth was 49.3% in the assay with HCC-2998 colon and 61% in the assay with KM12 colon.
Take `CC[C@H](C)[C@H](NC(=O)[C@H](CCCCN)NC(=O)[C@H](CCCCN)NC(=O)[C@@H](NC(=O)[C@@H](NC(=O)[C@@H](N)Cc1cnc[nH]1)[C@@H](C)CC)[C@@H](C)CC)C(=O)N[C@@H](CCCNC(=N)N)C(=O)N[C@H](C(=O)N[C@@H](Cc1c[nH]c2ccccc12)C(=O)N[C@@H](Cc1ccc(O)cc1)C(=O)N[C@@H](CCCNC(=N)N)C(=O)N[C@@H](CCCCN)C(=O)N[C@@H](C)C(=O)N[C@@H](Cc1c[nH]c2ccccc12)C(=O)N[C@@H](Cc1cnc[nH]1)C(=O)N[C@H](C(=O)N[C@@H](CC(C)C)C(=O)NCC(=O)N[C@@H](CCCCN)C(=O)N[C@H](C(N)=O)C(C)C)C(C)C)[C@@H](C)O`: the growth in the assay with T-47D breast was -56.4% (active); in the assay on BT-549 breast, 41.9%; in the assay on MDA-MB-435 melanoma it was 23.6%; in the assay with SW-620 colon, 44.2%; in the assay with MCF7 breast, -67.9% (active); in the assay on HCT-116 colon it was 45.1%. In addition, the growth in the assay on HCC-2998 colon is 25.7%; with KM12 colon, -11.7% (active).
For the molecule `CN1Cn2c(ccc2C(F)(F)F)C(=O)CS1(=O)=O`, the growth is 115% with T-47D breast; 105% with BT-549 breast; 103% in the assay on MDA-MB-435 melanoma; 104% in the assay on SW-620 colon; 98.4% with MCF7 breast; 94.9% in the assay on HCT-116 colon. Also, the growth is 104% in the assay on HCC-2998 colon and 110% in the assay with KM12 colon.
As to `CCCCCC#CC1OC23CCCCC2C(C#N)(C(=N)O3)C1(C#N)C#N` (configuration not stated), the growth in the assay with T-47D breast was 113%; in the assay with BT-549 breast, 89.9%; in the assay with MDA-MB-435 melanoma, 92.6%; with SW-620 colon, 95.5%; in the assay on MCF7 breast, 88.4%; in the assay on HCT-116 colon, 89.2%. Further, the values for the growth in the assay with HCC-2998 colon and in the assay with KM12 colon were 102% and 99.3%, respectively.
Turning to `Cc1ccc(Cc2cnc(NC(=O)c3cc(C)oc3C)s2)cc1`, the growth was 58.3% in the assay on T-47D breast; 74% in the assay on BT-549 breast; 4.22% (active) in the assay with MDA-MB-435 melanoma; 51.6% with SW-620 colon; 32% in the assay with MCF7 breast; 72.4% with HCT-116 colon. Besides, the growth in the assay with HCC-2998 colon is 89.3%; in the assay on KM12 colon, 38.4%.
Turning to `COC1=CC(=O)C(OC)=C(O)C1=O`, the growth was 89% in the assay on T-47D breast; 98.9% in the assay with BT-549 breast; 101% in the assay with MDA-MB-435 melanoma; 93.2% in the assay with SW-620 colon; 91.5% in the assay on MCF7 breast; 98.7% in the assay with HCT-116 colon. The figures for the growth in the assay with HCC-2998 colon and in the assay with KM12 colon were 101% and 102%, respectively.
In the case of `CCCN1C(=O)/C(=c2\sc3n(c2=O)NC2C(N=3)N(CC)C(=O)N2CC)c2ccccc21` (configuration not stated), the growth was 26.2% with T-47D breast; 62.8% in the assay with BT-549 breast; -10.6% (active) in the assay on MDA-MB-435 melanoma; 31.5% in the assay on SW-620 colon; 17.5% in the assay on MCF7 breast; 15.6% in the assay with HCT-116 colon. Also, the growth with HCC-2998 colon was 30.4%; with KM12 colon it was 30.3%.
Turning to `CC1(C)C(N)=Nc2cc(OCCCCN3Cc4ccccc4C3)c(OCC3CC3)cc21`, the growth was 37.7% with T-47D breast; 83.7% with BT-549 breast; 71.9% in the assay on MDA-MB-435 melanoma; 92.8% in the assay on SW-620 colon; 48.5% with MCF7 breast; 47% with HCT-116 colon. Further, the growth was -0.545% (active) in the assay on HCC-2998 colon and 96% with KM12 colon.

(Values after PubChem BioAssay (NCI).)
